Source: PubChem BioAssay (The Scripps Research Institute Molecular Screening Center)
GPR151 activ – activates the human receptor GPR151 | Q8TDV0 | PathHunter beta-arrestin GPR151 cells, luminescence | activation, % at 11.2 µM | actives 1% (n = 650,000) | AID 1508602; in the data active means activation above about 4.9%
FBW7 activator – activators of human E3 ligase FBW7 | Q969H0 | AlphaScreen FBW7–phospho-cyclin E peptide binding, activator screen | normalized activity (activation), % at 26.1 µM | actives 0.13% (n = 650,000) | AID 1259310; in the data active means normalized activity above about 1.9%;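 further: purified mutant Fbw7 with reduced substrate affinity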
TEAD-YAP inh – TEAD-YAP interaction inhibition. HEK-TIYL cells, TEAD-Gal4/YAP UAS-luciferase luminescence. AID 1259422. actives 1.4% (n = 640,000). inhibition, % at 9.12 µM; in the data active means inhibition above about 32%
MITF primary – human MITF inhibition, primary screen. O75030. AlphaScreen MITF homodimerization, bead proximity signal. inhibition, % at 2.6 µM. actives 0.91% (n = 650,000); in the data active means inhibition above about 50%
Target sequence (O75030 whole entry, looked up): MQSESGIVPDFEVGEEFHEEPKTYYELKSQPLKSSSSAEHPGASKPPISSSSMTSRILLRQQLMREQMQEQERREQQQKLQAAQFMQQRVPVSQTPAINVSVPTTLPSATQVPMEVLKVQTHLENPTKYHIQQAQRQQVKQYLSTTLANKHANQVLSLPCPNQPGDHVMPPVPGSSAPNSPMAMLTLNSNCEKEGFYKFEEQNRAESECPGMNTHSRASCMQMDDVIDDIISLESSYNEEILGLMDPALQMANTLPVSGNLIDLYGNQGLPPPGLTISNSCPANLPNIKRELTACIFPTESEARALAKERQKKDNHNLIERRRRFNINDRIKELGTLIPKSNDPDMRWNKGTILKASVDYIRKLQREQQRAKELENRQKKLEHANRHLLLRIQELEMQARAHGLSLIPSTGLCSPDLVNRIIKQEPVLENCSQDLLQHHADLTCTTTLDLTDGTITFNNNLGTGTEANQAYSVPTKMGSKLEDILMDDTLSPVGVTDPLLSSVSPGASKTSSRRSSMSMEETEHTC
MITF confirm – confirmation of human MITF inhibitors; shares compounds with MITF primary; AlphaScreen MITF homodimerization, biotin/His-MITF beads; inhibition, % at 2.6 µM; actives 16% (n = 4,700); AID 1259372;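 active means inhibition above a cutoff derived from the DMSO control wells, cut at about 28% in these data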;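 further: inhibitors lower the bead chemiluminescence by keeping MITF from dimerizing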
AlphaScreen intf2 – counter-screen: compounds optically interfering with AlphaScreen. shares compounds with MITF primary. LysRS AlphaScreen counterscreen, signal interference, triplicate. inhibition, % at 2.6 µM. actives 7.6% (n = 4,700);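 active means inhibition above a cutoff derived from the DMSO control wells, cut at about 30% in these data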
GPR151 confirm – human GPR151 activation, confirmation screen; shares compounds with GPR151 activ; GPR151 PathHunter beta-arrestin cells, luminescence, 90 min; % of EA-reagent control over plate median; activation, % at 11.2 µM; 6,700 tested, under 10 active;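 active means mean percent activation across replicates above the confirmation screen cutoff of 4.91%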
GPR119 ag – GPR119 activation, counter-screen for GPR151 activators; shares compounds with GPR151 activ; GPR119 PathHunter beta-arrestin cells, luminescence, 90 min; 0 = compound-well median, 100 = enzyme-acceptor control; activation, % at 11.2 µM; actives 0.3% (n = 6,700); AID 1508611;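 active means mean percent activation in the counterscreen above 29.09%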;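 further: counterscreen on off-target GPR119 to flag nonselective hits from the GPR151 activator screen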
Large screens that a line does not name were inactive (follow-up assays come after a bar, where shown). Most compounds without a hit are left out; they make up all but 3.5% or so of the library.

COc1ccc(OC)c(CN2CCN(Cc3ccc(C)cc3)CC2)c1	GPR151 activ 5.5, MITF primary 83 | MITF confirm inactive | AlphaScreen intf2 inactive | GPR151 confirm inactive | GPR119 ag inactive
O=C(CSc1nncc(=O)[nH]1)Nc1ccc(F)cc1	none
NC(=O)c1ccc(-n2c(CCC(=O)O)ccc2-c2ccc(F)cc2)cc1	GPR151 activ 9.7 | GPR151 confirm inactive | GPR119 ag inactive
COc1cc(NC(=O)COc2cccc3ccccc23)c(OC)cc1Cl	none
CC(C)n1cc(CN2CCc3c(nc(N4CCOCC4)[nH]c3=O)C2)c2ccccc21	none
CCCCCNC(CC(=O)Nc1cc(C)ccc1C)C(=O)O (stereo not given)	none
C/C(CC(=O)NC1C2CC3CC(C2)CC1C3)=N\NC(=O)c1ccc2ccccc2c1O (stereo not given)	none
N#CC1=C(N)N(c2sc3c(c2C#N)CCCCC3)C2=C(C(=O)CCC2)C1c1ccccc1 (stereo not given)	none
CCOC(=O)N1CCN(C(=O)C2CCN(C/C(C)=C/c3ccccc3)CC2)CC1	GPR151 activ 6.6, MITF primary 58 | MITF confirm inactive | AlphaScreen intf2 inactive | GPR151 confirm inactive | GPR119 ag inactive
COc1cc(CN2CCN(C3CCCCC3)C(CCO)C2)cc(Cl)c1O (stereo not given)	none
CCCCOc1c(I)cc(C(=O)O)cc1OCC	none
Cc1ccc(-n2c(=O)c3oc4ccccc4c3n(CC(N)=O)c2=O)cc1	GPR151 activ 5.5, MITF primary 54 | MITF confirm inactive | AlphaScreen intf2 inactive | GPR151 confirm inactive | GPR119 ag inactive
O=C(O)c1cccc(-c2ccc(/C=N/n3cnnc3)o2)c1	none
CC(=O)N1CCN(c2ccc(NC(=O)COc3cccc(C)c3)cc2)CC1	none
O=C1C(Nc2ccccc2)=CC(c2ccccc2[N+](=O)[O-])N1c1ccccc1 (stereo not given)	none
Cc1cccc(CNC(=O)CC2C(=O)NCCN2Cc2c(F)cccc2Cl)n1 (stereo not given)	GPR151 activ 5.1 | GPR151 confirm inactive | GPR119 ag inactive
CC(=O)N(C)c1nnc(-c2ccccn2)s1	GPR151 activ 7.8 | GPR151 confirm inactive | GPR119 ag inactive
CCN1CCN(CCOc2cc(C)ccc2C)CC1	GPR151 activ 17, MITF primary 65 | MITF confirm inactive | AlphaScreen intf2 inactive | GPR151 confirm inactive | GPR119 ag inactive
Cc1nccc2[nH]c(=O)c(C(=O)NCCc3ccccc3)cc12	GPR151 activ 7.3 | GPR151 confirm inactive | GPR119 ag inactive
COc1cc(-c2cnc3ccc(NCc4cccs4)nn23)cc(OC)c1OC	none
O=C1NC(=S)NC(=O)C1=Cc1cccc(OC(=O)c2ccc(Cl)cc2)c1	GPR151 activ 5.9 | GPR151 confirm inactive | GPR119 ag inactive
CCc1ccc2oc(-c3cc(N)ccc3Cl)nc2c1	none
Cc1cccc(NC(=O)COc2cccc3ccc(N4CCCC4)nc23)c1C	none
CCOc1cc(/C=N/NC(=O)OC(C)(C)C)ccc1O	none
COCc1cc(C)nc(SCC(=O)O)c1C#N	GPR151 activ 5.9 | GPR151 confirm inactive | GPR119 ag inactive
O=C(COc1ccccc1[N+](=O)[O-])N/N=C/c1ccccc1Cl	GPR151 activ 22.2 | GPR151 confirm inactive | GPR119 ag inactive
Cc1ccc(OCCOCCN2CCCCC2)c([N+](=O)[O-])c1	GPR151 activ 7.6, MITF primary 77 | MITF confirm inactive | AlphaScreen intf2 inactive | GPR151 confirm inactive | GPR119 ag inactive
COC(=O)c1cccc(NC(=O)CN2C(=O)c3ccc([N+](=O)[O-])cc3C2=O)c1C	GPR151 activ 5.1 | GPR151 confirm inactive | GPR119 ag inactive
O=C(NC1CCN(C(=O)NCc2ccccc2)CC1)c1ccccc1F	none
C=CCNC(=O)C1CCN(C(=O)Nc2ccc(Cl)cc2)CC1	none
N#CCSc1nnc2sc3ccccc3n12	GPR151 activ 5.2 | GPR151 confirm inactive | GPR119 ag inactive
Cn1cc(CN2CCOCC2)c(-c2ccc3c(c2)OCCO3)n1	GPR151 activ 9.2 | GPR151 confirm inactive | GPR119 ag inactive
Cc1cc(Nc2ccc(Cl)cc2)nc(N)n1	none
CCOC(=O)c1c(NC(=O)c2ccc(S(=O)(=O)N(CC)CC)cc2)sc2c1CCN(C)C2	none
C[C@@H](O)[C@@H]1NC(=O)[C@H]2CN(C(=O)c3ccc4ccccc4c3)CCN2C1=O	none
O=C(CCc1nnc(CCc2c[nH]c3ccccc23)o1)NCC1CC1	GPR151 activ 5.4 | GPR151 confirm inactive | GPR119 ag inactive
CCN1CCN(CCOc2ccc(C)cc2OC)CC1	GPR151 activ 5.8, MITF primary 76 | MITF confirm inactive | AlphaScreen intf2 inactive | GPR151 confirm inactive | GPR119 ag inactive
O=C(NCCCN1CCCC1)c1cc2c(s1)-c1ccccc1SC2	GPR151 activ 6.0 | GPR151 confirm inactive | GPR119 ag inactive
COc1ccc(OC)c(NC(=O)c2ccccc2C(F)(F)F)c1	GPR151 activ 6.6 | GPR151 confirm inactive | GPR119 ag inactive
COc1ccc(CCNc2cc(N3CCCC3CO)ncn2)cc1 (stereo not given)	GPR151 activ 14 | GPR151 confirm inactive | GPR119 ag inactive
N#C/C(=C\c1c(F)cccc1Cl)c1nc2ccccc2c(=O)[nH]1	none
COc1ccc(Br)cc1S(=O)(=O)N1CCN(c2ccc(N3CCCC3)nn2)CC1	GPR151 activ 7.7 | GPR151 confirm inactive | GPR119 ag inactive
COc1ccc(-n2nc(C(=O)Nc3ccc(OC)c(OC)c3)c3ccccc3c2=O)c(OC)c1	none
CCOc1ccccc1CN1CCC(N2CCCC2)CC1	GPR151 activ 9.2, MITF primary 56 | MITF confirm inactive | AlphaScreen intf2 inactive | GPR151 confirm inactive | GPR119 ag inactive
COc1ccc(/C=N/N=c2\sc3ccccc3n2C)c(OC)c1	GPR151 activ 9.2 | GPR151 confirm inactive | GPR119 ag inactive
Cc1ccc(NCCNS(=O)(=O)c2cc(C)c(C)cc2C)nn1	GPR151 activ 8.4 | GPR151 confirm inactive | GPR119 ag inactive
O=c1cc(-c2ccc(O)cc2)oc2c(C3O[C@H](CO)[C@@H](O)[C@H](O)[C@H]3O)c(O)cc(O)c12 (stereo not given in full)	none
Cc1cc(NC(=O)C(N)=O)ccc1Br	GPR151 activ 5.0 | GPR151 confirm inactive | GPR119 ag inactive
Nc1nc(SCC(=O)Nc2ccc(S(=O)(=O)N3CCCC3)cc2)n[nH]1	none
CCOC(=O)c1c(NC(=O)C2C3C=CC(C3)C2C(=O)O)sc2c1CCCCC2 (stereo not given)	GPR151 activ 5.5 | GPR151 confirm inactive | GPR119 ag inactive
